Compound activity (PubChem BioAssay)
An excerpt weighted towards active compounds, which were near 2.9% of everything screened.
PLC-beta3 inh: blocks human PLC-beta3 enzyme activity. inhibition, % at 12.2 µM. Q01970. 370,000 compounds, 0.18% hits. Purified PLC-beta3, fluorogenic substrate, fluorescence; in the data active means inhibition above about 11%;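 further: 0% = median of compound wells on plate and 100% = full blocker control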
PLCg1 inh: inhibitors of human phospholipase C gamma1; purified PLC-gamma1, fluorogenic substrate, fluorescence; inhibition, % at 12.2 µM; 370,000 compounds, 0.84% hits; AID 720700; in the data active means inhibition above about 9.5%
ADAM17 inh: ADAM17 inhibition, QFRET primary screen. recombinant ADAM17, EDANS/DABCYL FRET peptide cleavage. inhibition, % at 6.95 µM. 370,000 compounds, 0.83% hits;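 active means inhibition above the mean of compounds lying between control limits plus 3 SD, set per campaign, cut at about 8.5% in these data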;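 further: 0% = DMSO-only wells as the low control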
KLK7 zymogen act: activates the human kallikrein-7 zymogen; P49862; purified proKLK7, EDANS-DABCYL substrate fluorescence; 100% is mature enzyme control, 0% vehicle; activation, % at 7 µM; 370,000 compounds, 0.9% hits;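 active means activation above the mean of all tested compounds plus 3 SD, computed per campaign excluding outliers beyond control limits, cut at about 13% in these data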
ADAM10 inh: ADAM10 inhibition, QFRET primary screen; O14672; recombinant ADAM10, EDANS/DABCYL FRET peptide cleavage, 3 h; inhibition, % at 7 µM; 370,000 compounds, 0.62% hits;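 active means inhibition above a per-campaign cutoff equal to the mean of compounds falling between control-based bounds plus 3 SD, cut at about 20% in these data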;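 further: 0% = DMSO wells while the 100% control is not disclosed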
proKLK7 act conf: confirmation of human kallikrein-7 zymogen activators; shares compounds with KLK7 zymogen act; purified proKLK7, EDANS-DABCYL substrate fluorescence; scaled: vehicle 0, mature enzyme 100; activation, % at 7 µM; 3,200 compounds, 68% hits; AID 686949;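 active means activation, as change over the incubation, above the mean of all tested compounds plus 3 SD, cut at about 13% in these data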
EDANS interfere: fluorescence interference counter-screen for KLK7 activators; AID 686952; activation, % at 7 µM; 3,200 compounds, 80% hits; shares compounds with KLK7 zymogen act; EDANS-DABCYL substrate fluorescence interference, no enzyme, 4 h; solvent 0%, active enzyme control 100%;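 active means activation above the all-compound mean plus 3 SD, ignoring values outside control-based bounds, cut at about 4.8% in these data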;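 further: value is the 4 h activation minus the activation read at time zero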
EDANS interf: counter-screen for kallikrein-7 activators: EDANS-DABCYL interference, dose response; EDANS-DABCYL peptide fluorescence interference, no enzyme; EC50, µM; 250 compounds, 20% hits; shares compounds with KLK7 zymogen act;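 active means compounds that raise the fluorescence signal in this interference counterscreen, with EC50 at or below 10 µM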;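 further: intact quenched peptide substrate alone read at 355 nm excitation and 520 nm emission; signal is fluorescence gain from T0 to T4 after four hours at room temperature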
Active calls of the source: *; i = inactive; x = not tested or not shown.

SMILES	PLC-beta3 inh	PLCg1 inh	ADAM17 inh	KLK7 zymogen act	ADAM10 inh	proKLK7 act conf	EDANS interfere	others
COCCOC(=O)C1=C(C)NC2=C(C(=O)CC(C)(C)C2)C1c1cccnc1 (stereo not drawn)	i	-375	-215	18*	i	39*	34*
CC1(C)CC(=O)C2=C(C1)N(CCN1CCOCC1)C1=C(C(=O)CC(C)(C)C1)C2c1ccc(Cl)c([N+](=O)[O-])c1	-11	-5	-7	2	-12	x	x
CC1C2CC(CC1(C)C)N(C(=O)Nc1ccc3nccnc3c1)C2 (stereo not drawn)	i	-499	-185	18*	i	-1	-1
COCC(=O)N1CC[C@H]2[C@@H]1c1cc(-c3cccc(OC)c3)ccc1N(C)[C@H]2CO	-16	-10	-9	-1	-22	x	x
Cc1ccc(S(=O)(=O)NC(C(=O)Oc2ccc3ccc(=O)oc3c2)c2ccccc2)cc1 (stereo not drawn)	i	i	i	63*	i	329*	377*
Cc1ccc(S(=O)(=O)N2CCCC2C(c2ccccc2O)c2cn(C)c3ccccc23)cc1 (stereo not drawn)	1	0	-4	0	-4	x	x
COc1cc2oc3cc(C)oc(=O)c3c2cc1OC	i	i	-378	35*	i	60*	73*
COC(=O)[C@]12C[C@H](CC(=O)NCC3CCCCC3)C(=O)N(Cc3cccc4ccccc34)C1=C[C@H](C(C)C)O[C@@H]2C1CC1	2	2	-1	0	7	x	x
CCCCN(C)CCn1c(=S)[nH]c2ccc(N3CCOCC3)cc2c1=O	i	i	-153	68*	i	-8	-8
CN(C)c1ccc(C2Nc3ccccc3C(=O)N2NS(C)(=O)=O)cc1 (stereo not drawn)	-434	-345	-130	22*	-366	5	5.9*
CCOc1cccc(C(c2c(C)n(C)n(-c3ccccc3)c2=O)c2c(C)n(C)n(-c3ccccc3)c2=O)c1OC	-2	3	-2	0	3	x	x
CCCOc1ccc(C(=O)Nc2ccc(S(=O)(=O)N3C[C@@H]4C[C@@H](C3)c3cccc(=O)n3C4)cc2)cc1	1	1	4	0	-2	x	x
COc1cc(/C=N/NC(=O)c2cc[n+]([O-])cc2)cc(OC)c1OC	-4	3	-2	0	-2	x	x
CCOc1ccc(NS(=O)(=O)c2ccc3c(c2)CCN3C(=O)C2CCC2)cc1	1	1	-1	-1	3	x	x
CCOC(=O)N1CCN(C2=Nc3cccc4cccc2c34)CC1	i	i	-28	55*	-77	18*	28*
CCNC(=O)COC(=O)c1cc(-c2ccc(OC)cc2)nc2ccccc12	i	i	-136	174*	-401	208*	260*
C=CCN(C(=O)c1ccc2c(c1)nnn2C)c1ccccc1	-1	3	1	0	0	x	x
COc1cc(OC)cc(C2=Cc3ccccc3C(CC(=O)c3ccco3)N2c2ccc(-c3cccnc3)cc2)c1 (stereo not drawn)	-79	-51	6	-6	1	x	x
COc1ccc(NC(C)=O)cc1NC(C)c1nc2sc(C)c(C)c2c(=O)[nH]1 (stereo not drawn)	-78	-62	-28	16*	-84	9	9.3*
CCOc1ccc(-c2cncc3nccn23)cc1	-459	-375	i	17*	i	33*	36*
CN1CCN(S(=O)(=O)c2ccc3c4c(cccc24)C(=O)N3)CC1	i	i	-238	66*	i	41*	49*
O=C(Cn1c(NCCO)nc2ccccc21)c1ccccc1	1	-1	-2	0	-5	x	x
Nc1ccc2nc(-c3ccccc3)sc2c1	i	i	i	63*	i	63*	68*
CC(=O)Nc1ccc2cc3ccc(NC(C)=O)cc3nc2c1	i	i	-408	17*	i	34*	44*
COc1ccc(CN2C(=O)Cc3c2nc(N)c2c(N)nc(N4CCOCC4)c(C#N)c32)cc1	-136	-86	-108	55*	-337	-48	-49
SMILES	PLC-beta3 inh	PLCg1 inh	ADAM17 inh	KLK7 zymogen act	ADAM10 inh	proKLK7 act conf	EDANS interfere	others
CC(Sc1nc(N)cc(=O)[nH]1)C(=O)NNC(=O)c1cccc(Cl)c1 (stereo not drawn)	-4	-1	1	0	0	x	x
CCC[C@@H](NS(=O)(=O)c1ccc(C)cc1)C(=O)Oc1ccc2c3c(c(=O)oc2c1)CCC3	i	i	i	42*	i	631*	536*
c1ccc(-c2nnc3n2N=C(c2ccc4ccccc4c2)CS3)nc1	-3	0	-5	0	-13	x	x
CN(C)C(=O)c1cccc(-c2cnc3c(NC=O)cc(-c4ccccc4Cl)cn23)c1	-53	-37	-16	2	-40	x	x
CN1C(=O)C2C(c3ccc(N(C)C)cc3)=NN(Cc3ccccc3)C2C1=O (stereo not drawn)	-13	-2	-16	24*	-45	24*	32*
CCCCCC[C@H](CN(CCCC)S(C)(=O)=O)c1ccccc1	3	0	0	0	3	x	x
CCCCNC(=O)C[C@H]1C[C@@]2(C(=O)OC)C(=C[C@H](C(C)C)O[C@@H]2C2CC2)N(CCc2ccc(OC)c(OC)c2)C1=O	-1	-13	-4	0	-4	x	x
CC(C)OC(=O)c1ccc(N2C(=O)C3CC=CCC3C2=O)cc1 (stereo not drawn)	1	-1	-5	0	1	x	x
COc1ccc(/C=N/Nc2snc(SC)c2C#N)cc1OC	-82	-59	0	16*	-12	-14	-10
O=C(Nc1ccc(O)c(C(=O)O)c1)Oc1ccccc1	-111	-72	-77	26*	-182	30*	28*
c1csc(C2C3=C(Nc4ncnn42)c2ccccc2OC3)c1 (stereo not drawn)	i	-470	-134	17*	-434	34*	31*
COc1cc2[nH]c(Cl)c([N+](=O)[O-])c2cc1OC	-388	-290	-180	58*	-440	7	5.9*
Cc1cccc(C)c1N1C(=O)CC(N(O)c2ccccc2)C1=O (stereo not drawn)	1	0	8	277*	-1	224*	254*
O=C(CCc1ccccc1)N[C@H]1[C@@H](OC(=O)c2cccnc2)CCC[C@@]12C(=O)N(Cc1ccccc1)c1ccccc12	5	6	0	1	4	x	x
Cc1cc(C)nc(NC(=O)CSc2nc3ccccc3s2)n1	-3	-7	-3	-1	-3	x	x
CCOC(=O)C1CCCN(C(=O)Cn2nc(C)n3c(cc4c(OC)cccc43)c2=O)C1 (stereo not drawn)	i	-438	i	18*	i	8	6.4*
